Test results taken from PubChem BioAssay.

test: compound effects on multiple myeloma cell viability – MM1S, calcein-AM fluorescence, 48 h, basal, profiling panel (AID 1165); conditions: higher = more signal
Note: test concentration not given here.

Row | SMILES | z-score
1 | CC(C)c1ccc(NN2C(C(O)C(c3ccccc3)c3ccccc3)C=CC3C(=O)N(c4ccccc4)C(=O)C32)cc1 (stereo not given) | -0.535
2 | CCN(CC)c1ccc(N2CC=CC34O[C@@H]5/C=C\CCCOC(=O)C5[C@H]3C(=O)N(CCO)[C@@H]4C2=O)cc1 (stereo not given in full) | 0.727
3 | COCCCNC(=O)C1N=C(c2ccc(OCCCO)cc2)N(c2ccccc2)O1 (stereo not given) | 0.399
4 | COc1ccc([Si](C)(C)[C@H]2[C@H](CCO)O[C@@]3(C(=O)N(C)c4c(Br)cc(C)cc43)[C@@H]2C)cc1 | -2.69
5 | COC(=O)[C@@]1(Cc2ccccc2)[C@H]2c3cc(C(=O)N4CCCC4)n(CC4CC4)c3C[C@H]2CN1C(=O)c1ccccc1 | -0.39
6 | O=C1O[C@H](c2ccccc2)[C@H](c2ccccc2)N2[C@H]1[C@@H](C(=O)Nc1nc3ccccc3s1)[C@]1(C(=O)Nc3ccc(C#CC4(O)CCCCCC4)cc31)[C@H]2c1ccc(OCCO)cc1 | -1.89
7 | COC(=O)[C@@]1(Cc2ccc(F)cc2)[C@H]2c3cc(C(=O)N4CCCC4)n(Cc4cc(C)n(C)n4)c3C[C@H]2CN1C(=O)c1ccccc1 | -0.391
8 | CC(C)(C)OC(=O)CC[C@@]12N=C(c3ccc(OCCCO)cc3)O[C@@H]1c1ccccc1N(CCS(=O)(=O)c1ccccc1)C2=O | -1.6
9 | CC(C)(C)OC(=O)CC[C@]1(C(=O)NCC(O)CO)COC(c2ccc(OCCCO)cc2)=N1 (stereo not given in full) | -1.01
10 | C=CC[C@@]1(C(N)=O)N=C(c2ccc(OCCCO)cc2)O[C@@H]1c1ccccc1CN=[N+]=[N-] | 0.204

test: calcein-AM signal in unstimulated myeloma cells – cell-based, calcein-AM fluorescence, 48 h, PK04 Diversity Set, profiling panel (AID 1166); conditions: RPMI8226 myeloma viability, higher = more signal;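 note: cells grown under basal conditions without added stimulus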

Row | SMILES | z-score
11 | COCCOC(=O)N1C(=O)[C@@]2(c3cc(C#Cc4ccc(OC)cc4)ccc31)[C@H](C(N)=O)[C@H]1C(=O)O[C@H](c3ccccc3)[C@H](c3ccccc3)N1[C@@H]2c1ccccc1OCCO | -3.94
12 | C=CCN1C(=O)[C@@]2(O[C@@H](CCO)[C@H]([Si](C)(C)c3ccc(OC)cc3)[C@H]2C)c2cc(NC(=O)c3ccc(OC)cc3)ccc21 | -4.36
13 | COC(=O)[C@@]1(Cc2ccc(F)cc2)[C@@H]2[C@@H](CC(=O)[C@H]2CC(=O)C(=O)N(C)C)CN1C(=O)c1ccccc1 | -1.73
14 | O=C1C2C=CC(C(O)c3ccc(F)cc3)N(Nc3ccccc3F)C2C(=O)N1c1ccccc1 (stereo not given) | -0.233
15 | C=CCN(Cc1ccccc1)C(=O)C(c1cccs1)N(CCOCCO)C(=O)/C=C\C(=O)O (stereo not given) | 1
16 | C=C(CCCC)/C(=C/C[C@@H](OC(C)=O)c1ccccc1OCCO)c1cnc2ccccc2c1 | -3.31
17 | COc1cc2c(cc1OC)CN(C(=O)[C@@H]1[C@H]3C(=O)O[C@H](c4ccccc4)[C@H](c4ccccc4)N3[C@H](c3ccc(O)cc3)[C@@]13C(=O)Nc1ccc(C#CC4(O)CCCCCC4)cc13)CC2 | -0.0905
18 | COCCOC(=O)N1C(=O)[C@@]2(c3cc(C#Cc4ccc(OC)cc4)ccc31)[C@H](c1ccc(O)cc1)N1[C@H](c3ccccc3)[C@H](c3ccccc3)OC(=O)[C@H]1[C@@H]2C(=O)NC[C@H](O)c1ccccc1 | -2.16
19 | COCCOC(=O)N1C(=O)[C@@]2(c3cc(C#CC4=CCCCC4)ccc31)[C@H](C(=O)Nc1nc3ccccc3s1)[C@H]1C(=O)O[C@H](c3ccccc3)[C@H](c3ccccc3)N1[C@@H]2c1ccccc1OCCO | -2.27
20 | CN(C)C(=O)[C@]1(Cc2ccccc2CN=[N+]=[N-])N=C(c2ccc(OCCCO)cc2)O[C@@H]1c1ccccc1CN=[N+]=[N-] | -4.24
21 | COc1ccc([C@H]2OC[C@@H]3CC4(CC=CC4)C(=O)N32)cc1 | 0.055
22 | CCCC[C@@H]1C[C@H]1[C@@H](NC(=O)c1ccco1)c1ccc(C(=O)OC)cc1 | -2.42
23 | O=C1C[C@]2(c3ccc([N+](=O)[O-])cc3)C(=O)N(CCN3CCOCC3)c3cc(CO)ccc3[C@H]2N1C1CCCCC1 | 0.346
24 | O=C(O)[C@@]1(CCS(=O)(=O)c2ccccc2)COC(c2ccc(OCCCO)cc2)=N1 | -0.658
25 | COc1ccc(C(O)C2C=CC3C(=O)N(c4ccccc4)C(=O)C3N2Nc2ccccc2F)cc1OCc1ccccc1 (stereo not given) | -0.43
26 | CC(=O)NCCCC[C@@H]1NC(=O)[C@@H]2C[C@H](C(=O)NCCCCN(C)C)[C@H](c3cccc(OCCO)c3)N2C1=O | -0.486
27 | O=C1NC(=O)C2C1C=CC(C(O)C(c1ccccc1)c1ccccc1)N2Nc1ccc(Cl)cc1Cl (stereo not given) | -4.14
28 | COC(=O)C(CC#Cc1ccc2c(c1)[C@]1(C(=O)N2)[C@H](c2ccc(O)cc2)N2[C@H](c3ccccc3)[C@H](c3ccccc3)OC(=O)[C@H]2[C@@H]1C(=O)Nc1nc2ccccc2s1)C(=O)OC | -1.65

Row | SMILES | z-score
29 | C=CCOC(=O)[C@H]1[C@@H]2C(=O)O[C@@H](c3ccccc3)[C@@H](c3ccccc3)N2[C@@H](c2ccc(OCCOC(=O)[C@@H]3C[C@@H]4C(=O)N5CCC[C@H]5C(=O)N4[C@@H]3c3cccc(OCCO)c3)cc2)[C@]12C(=O)Nc1ccccc12 | 0.107
30 | COc1cc(CO)cc(I)c1O[C@H]1C=C(C(=O)NCCO)C[C@@H](N(CCN2CCOCC2)C(=O)C2CCOC2)[C@@H]1O (stereo not given in full) | 0.402
31 | C=CCOC(=O)[C@@H]1[C@H]2C(=O)O[C@H](c3ccccc3)[C@H](c3ccccc3)N2[C@H](c2ccc(OCCOC(=O)[C@@H]3C[C@@H]4C(=O)N[C@@H](Cc5ccccc5)C(=O)N4[C@@H]3c3ccc(O)cc3)cc2)[C@@]12C(=O)Nc1ccc(I)cc12 | -0.645
32 | C=CCNC(=O)[C@H]1[C@@H]2C(=O)O[C@@H](c3ccccc3)[C@@H](c3ccccc3)N2[C@@H](c2ccccc2OCCO)[C@]12C(=O)Nc1ccc(C#CC3=CCCCC3)cc12 | -4.07
33 | Cc1ccc(S[C@]2(C(=O)NCCN3CCOCC3)CC(=O)N(Cc3ccccc3Cl)[C@@H]2c2ccc(CO)cc2)cc1 | -1.77
34 | COC(=O)[C@@]1(Cc2ccc(OC)cc2)[C@H]2c3cc(C(=O)N4CCCC4)n(Cc4ccccc4)c3C[C@H]2CN1C(=O)c1ccccc1 | -2.12
35 | CC(C)C(=C=CC[C@@H](O)c1ccccc1OCCO)CCO | 0.168
36 | CC(C)c1ccc(NN2C(C(O)C(c3ccccc3)c3ccccc3)C=CC3C(=O)N(c4ccccc4)C(=O)C32)cc1 (stereo not given) | -0.967
37 | CCN(CC)c1ccc(N2CC=CC34O[C@@H]5/C=C\CCCOC(=O)C5[C@H]3C(=O)N(CCO)[C@@H]4C2=O)cc1 (stereo not given in full) | -0.509
38 | COCCCNC(=O)C1N=C(c2ccc(OCCCO)cc2)N(c2ccccc2)O1 (stereo not given) | 0.336
39 | COc1ccc([Si](C)(C)[C@H]2[C@H](CCO)O[C@@]3(C(=O)N(C)c4c(Br)cc(C)cc43)[C@@H]2C)cc1 | -4.31
40 | COC(=O)[C@@]1(Cc2ccccc2)[C@H]2c3cc(C(=O)N4CCCC4)n(CC4CC4)c3C[C@H]2CN1C(=O)c1ccccc1 | -2.15
41 | O=C1O[C@H](c2ccccc2)[C@H](c2ccccc2)N2[C@H]1[C@@H](C(=O)Nc1nc3ccccc3s1)[C@]1(C(=O)Nc3ccc(C#CC4(O)CCCCCC4)cc31)[C@H]2c1ccc(OCCO)cc1 | -2
42 | COC(=O)[C@@]1(Cc2ccc(F)cc2)[C@H]2c3cc(C(=O)N4CCCC4)n(Cc4cc(C)n(C)n4)c3C[C@H]2CN1C(=O)c1ccccc1 | -0.382
43 | CC(C)(C)OC(=O)CC[C@@]12N=C(c3ccc(OCCCO)cc3)O[C@@H]1c1ccccc1N(CCS(=O)(=O)c1ccccc1)C2=O | -0.72
44 | CC(C)(C)OC(=O)CC[C@]1(C(=O)NCC(O)CO)COC(c2ccc(OCCCO)cc2)=N1 (stereo not given in full) | 0.418
45 | C=CC[C@@]1(C(N)=O)N=C(c2ccc(OCCCO)cc2)O[C@@H]1c1ccccc1CN=[N+]=[N-] | -0.189
